# Test results: the supplement of paper PMC11417369
# ± gives the standard deviation of the averaged measurements. The full ranking holds about 25,000 sequences; the median of “ln(normalized median fluorescence intensity)” is about 7.9, and the highest 2% start at about 11. The list comes from a sample in which the highest values are over-represented; it also holds similar and randomly drawn sequences.
# Tested on: PfAP2-I AP2 domain 3 (GST-tagged)
# Test: gcPBM binding intensity (ln(normalized median fluorescence intensity)); higher = stronger DNA binding
# Method in brief: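 In this array assay, P. falciparum DNA-binding domains with a GST tag, expressed in E. coli, were applied for 1 h to primer-extended double-stranded 36-bp intergenic genomic probes and negative controls on an Agilent 4 × 180k array. Bound protein was visualised with Alexa488 anti-GST antibody at 488 nm. Binding intensity is the highest Masliner-normalised natural-log median intensity across replicate spots of either probe orientation.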
row,Sequence,gcPBM binding intensity (ln)
1,GGGAATATAAGTACACGATAATATGTGATAAGGTCT [CACACA_negctrl_site1502],8.28 ± 0.86
2,TACATATTTAAATACTGTACTCAAAAGAATTGTGCA [XGTACX_site2250],8.11 ± 0.11
3,TATATATATTTATGCACACAAAATATATTATATAAT [CACACA_site5955],9.86 ± 0.38
4,TATAATTATTTTTTTCTAAATATTATAAGGTATTCA [GTGCAC_negctrl_site205],7.18 ± 0.33
5,ATATTTTAATTATAAAGTACATAAAAATATATAAAC [XGTACX_site6705],7.92 ± 0.35
6,GAACTTTACAACCCAACACACAAAAAAGAAAAGAAA [CACACA_site1717],7.87 ± 0.46
7,TTTTTTTTTTTTGTAATACACACCACTATATGTTAT [CACACA_site1844],8.15 ± 0.73
8,TCATATATATTATACACACACATATATAAATATATA [CACACA_site967],7.87 ± 0.54
9,TTTTTTGTTTGAATGGTGCATTTTGTAATTATATTT,10.3 ± 0.41
10,AAGAATTTTCGATTTGCACACATTTGTAAAATAAAA [CACACA_site2354],9.16
11,CTTATAAGAATACTAGTGCACATAATTTAACGAAAA,11 ± 0.59
12,TCTCCACCTCTCTTGGTGCGTTATACCCTCGAGGCT,11.3 ± 0.54
13,AATATTATAAATGATACACACTTAAAATACACGCAC [CACACA_site7305],8.71 ± 0.22
14,AAAATATAATATATTGCACACAAAAAGTGAATTATT [CACACA_site8489],10 ± 0.62
15,AATATACATAACAAGGTGCAAAAAATATTGTTCATA [GTGCAC_site9499],10.4 ± 0.26
16,AACCTTACACAAGGGGTGCAATATTATTTCGATAAA [GTGCAC_site9600],11.5 ± 0.66
17,AAATAAGAAAAAGCGCGTACACATAACATTTTTATA [XGTACX_site8807],7.82 ± 0.54
18,TATATATATTAGTGTGCACACTTTTTATTTTTATCC [CACACA_site8506],9.33 ± 0.4
19,ATATAGAAAATGCATACACACTTTATAAATATATTT [CACACA_site6553],7.92 ± 0.53
20,ATACAGTTGCATATGGTGCACGAATAATACACCTAT,11 ± 0.25
21,AAATATTATAGCACCACACACTTATTTTATTTATAT [CACACA_site7133],10.8 ± 0.55
22,AAAAATAATGCACATATATATAATATGTATATGTAT [CACACA_negctrl_site443],11 ± 0.6
23,TAATAATATAAATATGCACACAAATTATTACCCAAA [CACACA_site8805],8.97 ± 0.47
24,ATTATGCACGGACACACACACACACCCCTAAAAAAT [CACACA_site5426],10.4 ± 0.49

row,Sequence,gcPBM binding intensity (ln)
1,AAGCATATTATAAACACACACTGTATAAAGATATAT [CACACA_site6277],7.66 ± 0.67
2,CATATTCCCCCCCACACACACACACGCATACATACC [CACACA_site7148],10.8 ± 0.33
3,AATATTTTTTTATAAACACACATATATATAAATATA [CACACA_site3524],7.89 ± 0.33
4,TTTTATGCATGTGAAGTGCAAAATAAAAAATAAAAT [GTGCAC_site9612],10.8 ± 0.4
5,CCCCCCGTGTTATATACACACATAATCAAATAAAAT [CACACA_site4111],10.9 ± 0.4
6,TATATATTAATATTTACACACATGCGCACCCATAAA [CACACA_site2410],9.86 ± 0.57
7,ATAAATCAAATGCACACACACAAAAAAAAAAAAAAA [CACACA_site6221],9.31 ± 0.16
8,AAAAAGAACAGAAACACACAAATAAAATAAAATTGT [CACACA_site6921],7.72 ± 0.61
9,CTTTTTTTGACCTTAGTGCAAATAACTATATATTAT,10.5 ± 0.41
10,AAATATTCATAGTATACACACATTTATTTATAACCA [CACACA_site6502],7.88 ± 0.52
11,ACACCTATAAATTAAGTGCATTTTTTTTGATGTTAT,9.45 ± 0.46
12,TGAACTCAACAAAGGGTGCATAACAAAAATAGACGT,11.4 ± 0.23
13,GTTATAAACAAAATAAATATATGAATATATAATAAT [XGTACX_negctrl_site96],7.46 ± 0.5
14,AATAATAAAAAAAGTGCACACACATAATATATATAT [CACACA_site9100],9.95 ± 0.014
15,TACCTTTTTTATGTTGCACACTGGGATGTTTTCTAA [CACACA_site1653],9.51 ± 0.15
16,TAATTGATTCTTCACCGTACTCACACATATATATAT [XGTACX_site6530],8.99 ± 0.085
17,AGTTTGCATATGGAAGTGCATTACCTTGAACATCAT,11.2 ± 0.38
18,TCAAAATATCCAAAAGAATAAAGAAAAAAAAAAAGA [CACACA_negctrl_site1377],7.5 ± 0.41
19,TAAAAAATTAATAAAGTGCATAAATATTACAATATT,10.3 ± 0.4
20,TTATATTAATTTTGTTGTACTATTTGTGCATTAAAT [XGTACX_site4790],11.1 ± 0.78
21,GAAGTAGATGGAAAAGTGCACTGTAATGGTTATATT,10.6 ± 0.035
22,CCGTACAATTTTGTCACACATAAAATACTTATGTAT [CACACA_site4871],7.66 ± 0.51
23,GATATAGATATTAATTGTACATATTATTTATTGTTA [XGTACX_site846],7.62 ± 0.36
24,ATCATATTTTTATGTGTGCACTTTTTTTTTTTTTTT [GTGCAC_site9555],10.25 ± 0.014

row,Sequence,gcPBM binding intensity (ln)
1,ACTACAAGGCAATACAGTACATATAAATGTCATAAT [XGTACX_site8468],7.85 ± 0.45
2,AAAATAAAATAAAAGTGTACGTTTTAAGAACATTGA [XGTACX_site2382],7.76 ± 0.48
3,TTTTTCTTTTTTTGTTGTACATTTTGTAATATTTAC [XGTACX_site4102],7.9 ± 0.59
4,GTTTATGTATTATTATGTACGTATCATAATATATAT [XGTACX_site2385],8.28 ± 0.38
5,TTTGTTATATTTAATACACACATATTATAAACCCAT [CACACA_site3716],7.95 ± 0.59
6,TTTTATTTCTTTGCACCATTTTAAATACAAACAAAT [CACACA_negctrl_site1553],11.1 ± 0.79
7,TATTTTTTTTTTATATGTACATAATTTCAAATAAAT [XGTACX_site7747],7.97 ± 0.41
8,CCTATCCAGACATATACACACATATCTATTTATATA [CACACA_site5001],8.01 ± 0.57
9,ACAAGACAGATATATACACACATACATACATACATA [CACACA_site7472],8.12 ± 0.64
10,TGGTATATTATTTTTTGTACACATAAATGAAACATT [XGTACX_site5345],8.04 ± 0.22
11,TTGTTCTTTTTTTTTTTATTTTTTAATTTGAAAAGA [CACACA_negctrl_site209],7.72 ± 0.5
12,CAATATTATTATATTTGTACACATGCGTATTTTTTA [XGTACX_site4154],7.74 ± 0.47
13,TGTATGTATAATTGAGTGCACAGAAAAAAAAAAGAA,11 ± 0.13
14,TTTTTTTCATAAGAAGCACACAAAAAATGATAGAGA [CACACA_site8401],8.29 ± 0.4
15,ATATTTATTTATATGTGTACTTATGTTTATATAAAA [XGTACX_site4250],8.02 ± 0.21
16,GCTAAAAGTATATGCACACACATATATATGCACATA [CACACA_site1635],10.3 ± 0.16
17,TTATTTTTCTTTATTGGTACACACGAAAAAAAAATT [XGTACX_site6482],8.03 ± 0.3
18,TTTGTTTTTCATAGTGCACACATAACCAAAAATAGT [CACACA_site9030],11.3 ± 0.46
19,AAAGGGATGTTCATTCTTTTTTTTTTTTTTGTATAT [CACACA_negctrl_site511],7.16 ± 0.6
20,GATACATAGAAACACACACACATACATATATACATA [CACACA_site3438],8.01 ± 0.4
21,ATTATGTACAAAATGGTGCAATATTATACATATATA [GTGCAC_site9468],11.1 ± 0.49
22,CCCTGCCTCTCTTTGGTGCGTTGTAACCCTCGAGGA,10.3 ± 0.33
23,ATATATGTACAAATTGTGCGCAATAATTTTGTCTTT,9.06 ± 0.33
24,TATAAAATAAATTGTGCACACATATTTATAAATATG [CACACA_site2330],10.71 ± 0.078

row,Sequence,gcPBM binding intensity (ln)
1,TATAAGTTGATATATACACACATATATAAATATGTA [CACACA_site7526],7.4 ± 0.4
2,AATAAATTAGAAGGATGTACTTTGTTTAATATAGAG [XGTACX_site1943],7.83 ± 0.37
3,GTTTTTAAGAAAAACACACACTCCTGTTATTTTATA [CACACA_site3696],7.67 ± 0.72
4,ATATATATATTATATGCACACTAATAAGACTATTTA [CACACA_site5880],9.66 ± 0.11
5,TGTATTAAAAATTTGGTGCAACTTTTACATAATAAT,9.49 ± 0.18
6,TATCAAAATAAATGCACACAAATTGCACATATCTAT [CACACA_site1097],10.3 ± 0.11
7,ATATATTTATAATACACATGCAATGATATAATATAT [TGCATGCA_site20],8.43 ± 0.75
8,AAAAAAAAAAAAATGGTGCAACTTTGTTAAAGGAAA [GTGCAC_site9950],9.56 ± 0.12
9,TAGGTCCTCATTTTATGTACATAAAGAAATATGATT [XGTACX_site4138],7.86 ± 0.36
10,TAAGAAATAAATAGTACACACATAGACACCCACCCA [CACACA_site8429],8.65 ± 0.54
11,AATAAATATAAAAATGCACACACACTAATAAAAAAA [CACACA_site8201],8.67 ± 0.52
12,ATATTTATAAATTGCACACAAATAATAACATTATAT [CACACA_site5322],8.68 ± 0.13
13,TATATATTAATCAAAGTGCAATAATAAAATAAAAGT [GTGCAC_site9490],10.8 ± 0.34
14,TATTATATAATAAAAATTATTATTATTTGTATAAAT [CACACA_negctrl_site195],7.21 ± 0.42
15,ACTTATTGTGGTTTTGCATGTAGCATTTTTACATAC [TGCATGCA_site247],8.62 ± 0.91
16,TATATTTTTATGTGTGTGCACAAAATAACAAAATAT [GTGCAC_site9596],11.1 ± 0.35
17,TAATATAATATATAGGTGCAATATTAACAAAAATTT,11 ± 0.44
18,ATTGAACACATCTATGCATGCACGGAAAAAAGTACA [TGCATGCA_site401],11 ± 0.28
19,GAAATGTATAAATCCATACACACATAAATTTTAATA [CACACA_site2364],7.58 ± 0.4
20,AAGGAAAATTTTTGGTGTACACAAAAAAATCCAAAA [XGTACX_site3596],8.46 ± 0.057
21,AATATAATATAATGCACACATAAAAAAAAAAAAATC [CACACA_site1303],11 ± 0.64
22,TTTCATAACAAAAAAGTGCAAAATAGCACGAACATT [GTGCAC_site9703],10.66 ± 0.049
